HEK cytotox = cytotoxic compounds in HEK 293 cells. actives 6.6% (n = 94,000). AID 1345083. Potency, µM (titrated, usually from 115 µM), for the others: at the highest dose activity change, negative = cytotoxicity, actives largely listed as inhibitors. HEK 293 viability, ATP luminescence (CellTiter-Glo), 48-72 h; also: nearly all actives have a fitted effect of over 60% in size
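CellTiter-Glo luminescence (cellular ATP) was read after 48 or 72 hr of compound exposure at 37 degree Celsius. Cells were HEK 293 plated at 250 cells/well.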
NPR1 antag = blocks ANP-stimulated signaling of human Npr1 receptor | AID 1347048 | HEK293 hNpr1 GloSensor cGMP, ANP-stimulated luminescence | Potency, µM (doses to about 46.3 µM), without a hit: at the highest dose activity change, negative = inhibition, actives largely listed as inhibitors | P16066 | actives 1.6% (n = 76,000); calls by dose curve; also: nearly all actives have a fitted effect of over 60% in size
Target sequence (P16066 whole entry, looked up): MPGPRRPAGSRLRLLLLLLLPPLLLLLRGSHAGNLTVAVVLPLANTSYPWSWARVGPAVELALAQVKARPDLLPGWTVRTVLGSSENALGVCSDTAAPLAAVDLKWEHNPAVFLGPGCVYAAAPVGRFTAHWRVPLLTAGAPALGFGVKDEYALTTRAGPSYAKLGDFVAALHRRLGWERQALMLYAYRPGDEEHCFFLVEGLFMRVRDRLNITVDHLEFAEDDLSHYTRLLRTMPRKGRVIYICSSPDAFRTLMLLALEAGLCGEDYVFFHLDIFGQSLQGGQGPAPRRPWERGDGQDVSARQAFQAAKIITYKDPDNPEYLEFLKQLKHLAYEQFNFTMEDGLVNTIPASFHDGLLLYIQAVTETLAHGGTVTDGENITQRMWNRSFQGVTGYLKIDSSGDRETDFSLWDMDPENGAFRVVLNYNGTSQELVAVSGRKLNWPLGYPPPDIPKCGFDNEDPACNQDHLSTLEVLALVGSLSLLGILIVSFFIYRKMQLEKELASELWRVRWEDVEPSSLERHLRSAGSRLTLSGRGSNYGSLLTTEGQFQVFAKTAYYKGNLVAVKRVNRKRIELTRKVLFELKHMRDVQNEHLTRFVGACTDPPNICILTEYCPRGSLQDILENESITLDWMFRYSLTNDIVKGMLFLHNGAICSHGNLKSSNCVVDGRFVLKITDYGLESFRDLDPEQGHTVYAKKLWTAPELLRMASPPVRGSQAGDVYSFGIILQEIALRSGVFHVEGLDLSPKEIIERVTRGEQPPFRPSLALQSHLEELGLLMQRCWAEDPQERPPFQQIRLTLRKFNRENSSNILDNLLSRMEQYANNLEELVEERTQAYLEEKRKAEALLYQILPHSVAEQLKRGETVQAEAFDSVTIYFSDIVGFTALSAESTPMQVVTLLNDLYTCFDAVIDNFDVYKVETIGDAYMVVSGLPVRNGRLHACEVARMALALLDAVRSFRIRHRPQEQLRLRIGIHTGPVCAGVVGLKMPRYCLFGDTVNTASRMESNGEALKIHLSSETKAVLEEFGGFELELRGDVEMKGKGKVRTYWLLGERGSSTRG
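Compound pre-incubated 30 min at room temperature on GloSensor-loaded HEK293 cells stably carrying hNpr1 and the pGS-40F cGMP biosensor. Stimulation uses hNppA at 0.1 nM final; luminescence is taken at baseline and 20 min post-agonist.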
NIH3T3 tox = cytotoxic compounds in NIH 3T3 cells. NIH 3T3 viability, CellTiter-Glo ATP luminescence, 48-72 h. Potency, µM (doses to about 96.7 µM), for inactives: at the top dose activity change, negative = cytotoxicity, actives largely listed as inhibitors. actives 4.3% (n = 94,000). AID 1345082; also: nearly all actives have a fitted effect of over 55% in size
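First NIH 3T3 cells are plated at 400 cells/well; next compound is pinned in; then plates incubate 48 or 72 hr at 37 °C; finally CellTiter-Glo is added and luminescence read after 10 min.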
FLuc inh = blocks purified firefly luciferase enzyme activity; P08659; purified P. pyralis luciferase, luminescence, biochemical; Potency, µM (doses to about 115 µM), usual class: inhibitors; actives 2.5% (n = 76,000); AID 1347043; also: nearly all actives have a fitted effect of over 65% in size
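Luminescence read by CCD imaging after purified firefly luciferase (10nM final) was added to substrate buffer holding 10uM D-luciferin and 10uM ATP, pH 7.5, pre-dosed with compound.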
* hit, by the source's call; i = inactive; u = inconclusive; x = no result shown; ! = not confirmed by another sample; [ ] = another dose, or the depositor's remark. Compounds with a hit are over-represented: about 11% of the library has one in this group of screens. Unless noted, calls follow the shape of the dose curve; as a rule, active = well fitted curve in the direction sought with a large enough effect; inconclusive = small, poorly fitted or top-dose-only effect, or another doubt; inactive = no such curve, though single readings can be large; an effect the other way counts as inactive or inconclusive. % is scaled to controls: 0 for no effect and ±100 for the full control effect; potency is read from the fitted curve at half-maximal effect.

SMILES	HEK cytotox	NPR1 antag	NIH3T3 tox	FLuc inh
COc1ccc(Nc2cnc3ccc(N4CCOCC4)nn23)cn1	u	-1%[70.6 µM]	u	i
Cc1ccc(-c2cc(C(=O)NCc3c(C)cc(C)[nH]c3=O)c3c(c2)N(C(C)C)CCO3)cc1	u	-2%	u	i
Cc1ccc(-c2noc([C@@H]3C[C@@H](O)CN3C3CCCCC3)n2)cc1F	-20%[172 µM]	3%[70.6 µM]	-29%[174 µM]	50µM*
Cc1cc(C)cc(C(=O)N2CCC(Cc3nc(-c4ccccc4)no3)CC2)c1	u	u	u	i
COc1ccccc1C(=O)N1CCC(n2cc(-c3nc(-c4ccccc4)no3)nn2)C1 (stereo not drawn)	28µM*	13µM*	u	32µM*
O=C(NCc1ccccc1)C1CCCN1c1nccc(Nc2ccccc2F)n1 (stereo not drawn)	u	x	-32%	x
Cc1cnc(C2CCOCC2)n1CC1CCN(C(=O)COc2ccccc2)CC1	i	x	i	x
CN(Cc1cnccn1)C(=O)[C@H]1CCC[C@@H](O)C1	5%	2%	0%	i
Cc1c(-c2ccccc2)[nH]c2c(CNC(=O)CN3C(=O)CNC3=O)cc(Cl)cc12	u	2%	u	10µM*
O=C(NCc1cccc(C(F)(F)F)c1)c1ccc2nnc(Cc3ccco3)n2c1	-26%	x	u	x
COc1ccc(CN2CC(c3ncc4c(-c5ccccc5)nccn34)C2)cc1O	u	-25%[70.6 µM]	89µM*	i
O=C(NCc1cccc(C(F)(F)F)c1)c1ccc2nnc(-c3ccc(Cl)cc3)n2c1	45µM*	x	40µM*	x
O=C(Nc1ccccc1)O[C@@H]1CO[C@H]2[C@@H]1OC[C@@H]2n1nnnc1SC1CCCC1	u	u	-25%[174 µM]	i
C[C@@H]1C(=O)O[C@H]2[C@H]1CC[C@@]1(C)Cc3sc(NC(=O)CN(C)C)nc3[C@@H](C)[C@H]21	-9%[172 µM]	16µM*	-15%[174 µM]	3.2µM*
CN1C[C@@H](NC(=O)c2ccccn2)C[C@H]1c1nc(-c2ccc3ccccc3c2)no1	u	-3%[70.6 µM]	u	32µM*
COc1ccc(CN2CCC(N3Cc4cnc(C)n4C3=O)CC2)cc1	u	0%[70.6 µM]	-18%[138 µM]	i
O=C1CCCN1CCN1CCOc2c(O)cc(-c3csc4ccccc34)cc2C1	45µM*	2%	u	i
CCOc1ccc(-c2cc3c(=O)n(CCNC(=O)c4ccoc4)ccn3n2)cc1	45µM*	-5%	-25%	20µM*
COc1ccc(CN2C[C@@H](C(N)=O)[C@H](c3nc(C)no3)C2)cc1Cn1ccnc1	u	3%	-22%	i
Clc1ccc(-c2cnc([C@@H]3COCCN3C3CCCCC3)[nH]2)s1	79µM*	-29%[70.6 µM]	79µM*	i
Fc1cc(Nc2ncc(-c3ccccc3)c3c2OCC3)cc(N2CCOCC2)c1	u	1%[70.6 µM]	u	i
COc1cc(C)ccc1OCc1cc(C(=O)N(C)Cc2ncccc2C)no1	40µM*	3%	35µM*	i
COc1cccc(CN2C(=O)OC3(CCN(C(C)=O)CC3)C2(C)c2cccnc2)c1 (stereo not drawn)	-1%[172 µM]	2%[70.6 µM]	89µM*	i
Clc1cccc(-c2noc(-c3ccc(NCC4COCCO4)nc3)n2)c1 (stereo not drawn)	-33%	u	-28%	1µM*
Cc1ccoc1C(=O)N1CC[C@@H](c2sccc2C)[C@H](O)C1	-26%	3%	-22%	i
SMILES	HEK cytotox	NPR1 antag	NIH3T3 tox	FLuc inh
CN1CCC(NC(=O)C2(C)CN(Cc3ccccc3)Cc3ccc(Nc4ccccc4)nc32)CC1 (stereo not drawn)	18µM*	-3%	16µM*	i
COc1ccc(C2Cn3cnc(C(=O)N4CCC(C(=O)Nc5cccc(Cl)c5)CC4)c3CO2)cc1 (stereo not drawn)	u	-24%	-2%	40µM*
O=C1c2c(nc(COc3cc(F)cc(F)c3)n2Cc2ccccc2)NCCN1Cc1ccccc1	25µM*	-30%	25µM*	i
CCCn1cc(-c2ccncc2)cc1C(=O)NCc1ccc(OC)cc1	u	-14%	u	u
O=C(NC1CCCN(c2cc(-c3ccc(F)cc3)[nH]n2)C1)c1ccncc1 (stereo not drawn)	u	-11%	-6%	40µM*
Fc1ccccc1-c1noc(-c2nc(-c3ccncc3)no2)n1	6%	-15%	i	i
COc1ccc(CC(=O)NC2CCCN(Cc3ccc(-c4cccc(OC)c4)cc3)C2)cc1 (stereo not drawn)	25µM*	x	35µM*	x
COc1ccc(C(=O)N2CCC(c3n[nH]c(=O)n3-c3ccc(C)cc3)CC2)cc1OC	33%	0%	u	i
CCc1noc(-c2cn(C3CCCN(C(=O)c4ccccc4)C3)nn2)n1 (stereo not drawn)	9%	5%	-16%	i
COc1ccc2nc3n(c2c1)[C@@H](CNCC(C)(C)C)COC3	u	3%[70.6 µM]	32µM*	i
CCc1cccc2c(C(CC(=O)NCCc3ccc(OC)c(OC)c3)c3cccc(OC)c3)c[nH]c12 (stereo not drawn)	25µM*	-15%	u	i
C[C@@]12CO[C@@H](COc3ccccc3)O[C@@H]1CC[C@]1(C)C2CC[C@@H](O)[C@H]1CC(=O)NCc1cc(F)cc(F)c1 (stereo partly drawn)	28µM*	u	u	i
O=c1n(-c2ccncc2)nc2n1CCN(Cc1ccsc1)C2	u	-7%[70.6 µM]	u	u
O=C(N[C@H]1[C@H]2CCO[C@H]2[C@@H]1N1CCCC1)c1ccc(-c2cccc(F)c2)cc1	-28%	-1%	u	i
O=C(CCc1nc2ccccc2s1)N1CCC(c2nc(C3CCOCC3)no2)CC1	u	8%	-24%	i
CNC(C)c1ccccc1Cl (stereo not drawn)	i	x	0%[174 µM]	x
Cc1ncc2n1C(=O)N(C1CCN(Cc3ccccc3)CC1)C2	100µM*!	7%[70.6 µM]	u	i
CNC(=O)CCn1ncc2cc(OC3CCc4cccc(-c5ccc(OC)cc5)c43)ccc21 (stereo not drawn)	79µM*	-19%[70.6 µM]	50µM*	i
O=C1c2c(nc(CNCc3ccc4c(c3)OCO4)n2Cc2ccccc2)NCCN1CCOc1ccccc1	u	-14%	40µM*	i
O=C(CNC(=O)c1cccc(-c2ccc(C(F)(F)F)cc2)c1)NCc1cccs1	40µM*	x	u	x
CCNC(=O)NC[C@@H]1C=C(C)[C@H](Cc2nnc(-c3cncn3C)o2)C[C@H]1C(C)C	-10%[172 µM]	2%[70.6 µM]	u	i

Source: PubChem (National Center for Advancing Translational Sciences (NCATS))
